For 10 compounds, growth results are on record in PubChem BioAssay (NCI).

Structures are written as SMILES. This is part of a sample that, as a whole, favours compounds with a hit. Of some 83,000 tested, about 20% had one in any assay.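 Results are percent growth after 48 hours of single-concentration exposure. 100 means growth as in untreated cells, lower positive values show inhibition; negative values down to -100 show cell death.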 Values without a mark were called inactive. Active and inactive are the calls of the source. How the source made its calls: active means growth percent below 10; inactive means the rest.

Among the test systems are RPMI-8226 leukemia; OVCAR-8 ovarian; OVCAR-5 ovarian; OVCAR-4 ovarian; SK-OV-3 ovarian; IGROV1 ovarian; OVCAR-3 ovarian; HS 578T breast; T-47D breast; MDA-MB-435 melanoma; SW-620 colon; MCF7 breast; HCT-116 colon; HCC-2998 colon; KM12 colon; NCI/ADR-RES ovarian; BT-549 breast.
Holding throughout (assay): NCI-60 one-dose screen, 48 h (100 = growth as untreated, 0 = no growth, -100 = all killed)
Common to all, as to conditions: 10 µM

Take `CC(C)N(CCNc1nc(C(Cl)(Cl)Cl)nc2cc(Cl)ccc12)C(C)C`: the growth with RPMI-8226 leukemia is 3.61% (active); in the assay with OVCAR-8 ovarian it was -73.9% (active); with OVCAR-5 ovarian it was -11.1% (active); in the assay on OVCAR-4 ovarian, 7.56% (active); in the assay with SK-OV-3 ovarian it was -27.6% (active); with IGROV1 ovarian it was -38.4% (active). The growth with OVCAR-3 ovarian is -37.5% (active); with HS 578T breast it was 12%; with T-47D breast it was 5.12% (active); in the assay on MDA-MB-435 melanoma, -47.2% (active); with SW-620 colon, -30.6% (active); in the assay with MCF7 breast, -85.6% (active). Further, the growth is -90.6% (active) with HCT-116 colon, -50.2% (active) in the assay with HCC-2998 colon and -79.1% (active) in the assay on KM12 colon.
As to `Nc1nc(-c2ccccc2Cl)cc(-c2ccc(Cl)cc2Cl)n1`, the growth in the assay with RPMI-8226 leukemia was 35.2%; with OVCAR-8 ovarian it was 71.2%; in the assay with OVCAR-5 ovarian it was 96.2%; in the assay with OVCAR-4 ovarian it was 79.6%; in the assay on SK-OV-3 ovarian it was 93%; in the assay on IGROV1 ovarian, 74.7%. Also, the growth with OVCAR-3 ovarian was 85.2%; with HS 578T breast it was 61.9%; in the assay on NCI/ADR-RES ovarian, 79.8%; in the assay on BT-549 breast, 75.3%; in the assay on MDA-MB-435 melanoma, 0.0733% (active); with SW-620 colon, 39%. Further, the growth with MCF7 breast was 45.7%; with HCT-116 colon it was 33%; in the assay with HCC-2998 colon, 83.6%; in the assay on KM12 colon, 53.8%.
As to `O=C(Nc1ccc(CN2CCc3nc4cc(O)c(O)cc4cc32)cc1)c1ccc(Cl)c(Cl)c1`, the growth in the assay on RPMI-8226 leukemia is 103%; in the assay on OVCAR-8 ovarian, 106%; with OVCAR-5 ovarian it was 106%; in the assay with OVCAR-4 ovarian, 117%; in the assay on SK-OV-3 ovarian, 106%; in the assay on IGROV1 ovarian it was 102%. Also, the growth in the assay with OVCAR-3 ovarian was 104%; in the assay on HS 578T breast, 102%; in the assay with NCI/ADR-RES ovarian, 106%; with BT-549 breast, 101%; in the assay on MDA-MB-435 melanoma it was 100%; in the assay on SW-620 colon, 97.2%. The growth in the assay with MCF7 breast is 93.7%; in the assay with HCT-116 colon, 100%; in the assay with HCC-2998 colon, 112%; in the assay with KM12 colon, 99.9%.
Turning to `CC(=O)/C(=C/c1ccccc1)C(=O)CC(C)C`, the growth in the assay with RPMI-8226 leukemia is 18.4%; in the assay with OVCAR-8 ovarian, 75.2%; in the assay with OVCAR-5 ovarian it was 93.9%; in the assay with OVCAR-4 ovarian, 103%; in the assay with SK-OV-3 ovarian, 106%; in the assay with IGROV1 ovarian, 98.8%. The growth in the assay on OVCAR-3 ovarian was 75.1%; with HS 578T breast it was 89.6%; in the assay with NCI/ADR-RES ovarian, 93.5%; in the assay on BT-549 breast it was 98.8%; in the assay on MDA-MB-435 melanoma, 54.3%; with SW-620 colon, 24.7%. Further, the growth in the assay on MCF7 breast was 50.4%; in the assay with HCT-116 colon, 27.7%; in the assay on HCC-2998 colon, 105%; with KM12 colon, 72.2%.
Consider `Cc1cc2ccccc2nc1-c1ccccc1F`, for which the growth with RPMI-8226 leukemia is 101%; in the assay with OVCAR-8 ovarian it was 102%; with OVCAR-5 ovarian it was 106%; in the assay with OVCAR-4 ovarian it was 117%; in the assay on SK-OV-3 ovarian, 96.4%; in the assay on IGROV1 ovarian it was 129%. Further, the growth in the assay with OVCAR-3 ovarian was 105%; in the assay on HS 578T breast, 106%; in the assay on NCI/ADR-RES ovarian, 112%; with BT-549 breast, 92.2%; in the assay with MDA-MB-435 melanoma, 111%; in the assay on SW-620 colon, 106%. Further, the growth in the assay with MCF7 breast was 101%; in the assay with HCT-116 colon, 102%; in the assay with HCC-2998 colon, 109%; in the assay with KM12 colon, 110%.
As to `CCCCOC(=O)Oc1ccc(C(=O)Oc2ccc(OCC)cc2)cc1`, the growth with RPMI-8226 leukemia was 74.6%; in the assay on OVCAR-8 ovarian, 99.1%; in the assay with OVCAR-5 ovarian, 94.3%; with OVCAR-4 ovarian it was 87.9%; in the assay with SK-OV-3 ovarian it was 111%; with IGROV1 ovarian, 105%. Also, the growth is 98.6% in the assay with OVCAR-3 ovarian; 94.5% in the assay on HS 578T breast; 111% with T-47D breast; 85.9% in the assay on BT-549 breast; 93.4% in the assay with MDA-MB-435 melanoma; 110% in the assay on SW-620 colon. The growth in the assay on MCF7 breast was 123%; with HCT-116 colon, 98.2%; with HCC-2998 colon, 102%; in the assay on KM12 colon, 94.8%.
Consider `Nc1ccc2c(c1)C1(CCC2)NC(=O)NC1=O` (centres undefined), for which the growth in the assay with RPMI-8226 leukemia is 98.4%; in the assay on OVCAR-8 ovarian, 100%; with OVCAR-5 ovarian, 92.8%; with OVCAR-4 ovarian, 106%; in the assay with SK-OV-3 ovarian it was 109%; with OVCAR-3 ovarian it was 110%. The growth was 103% in the assay on HS 578T breast; 108% in the assay with NCI/ADR-RES ovarian; 96.3% in the assay on T-47D breast; 102% in the assay on BT-549 breast; 102% in the assay on MDA-MB-435 melanoma; 104% in the assay on SW-620 colon. Also, the growth with MCF7 breast is 97.2%; in the assay with HCT-116 colon, 101%; in the assay on HCC-2998 colon, 115%; in the assay on KM12 colon it was 102%.
With `O=C(CC(c1ccccc1)N1CCOCC1)c1ccccc1` (centres undefined), the growth is 5.15% (active) with RPMI-8226 leukemia; 96.6% in the assay on OVCAR-8 ovarian; 79.3% with OVCAR-5 ovarian; 98.3% with OVCAR-4 ovarian; 104% in the assay on SK-OV-3 ovarian; 97.4% in the assay with IGROV1 ovarian. Further, the growth in the assay with OVCAR-3 ovarian was 94.7%; with NCI/ADR-RES ovarian, 91.2%; with T-47D breast it was 72%; in the assay with BT-549 breast it was 89.8%; in the assay on MDA-MB-435 melanoma, 89.7%; in the assay with MCF7 breast, 32.2%. For the same compound, the growth is 34.5% in the assay with HCT-116 colon and 23% in the assay on KM12 colon.
For `COc1cc(/C(=C2/O[C@@H]([C@H]3COC(C)(C)O3)[C@H]3OC(C)(C)O[C@@H]23)c2ccc3ccccc3c2)cc(OC)c1OC`, the growth in the assay with RPMI-8226 leukemia is 36.8%; in the assay on OVCAR-8 ovarian it was 18.9%; with OVCAR-5 ovarian, 38.2%; in the assay on OVCAR-4 ovarian, 25.7%; in the assay on SK-OV-3 ovarian, 51.4%; in the assay on IGROV1 ovarian, 21.4%. The growth with OVCAR-3 ovarian is -6.76% (active); with NCI/ADR-RES ovarian it was 25.9%; in the assay on BT-549 breast, 22.2%; in the assay on MDA-MB-435 melanoma, 26.2%; in the assay with MCF7 breast, 22.8%; in the assay on HCT-116 colon, -56.4% (active). The growth with KM12 colon is 33.4%.
Take `COC(=O)C(=C\c1ccc2c(c1)OCO2)/C(=C/c1ccc2c(c1)OCO2)C(=O)OC`: the growth in the assay with RPMI-8226 leukemia was 98.7%; with OVCAR-8 ovarian it was 103%; in the assay on OVCAR-5 ovarian, 98.9%; in the assay with OVCAR-4 ovarian it was 106%; in the assay on SK-OV-3 ovarian it was 105%; in the assay with IGROV1 ovarian it was 87.1%. Besides, the growth in the assay with HS 578T breast was 106%; in the assay with NCI/ADR-RES ovarian, 96.4%; in the assay with T-47D breast, 89.2%; in the assay on BT-549 breast it was 95.5%; with MDA-MB-435 melanoma, 104%; with SW-620 colon, 110%. Also, the growth in the assay on MCF7 breast was 96.9%; with HCT-116 colon, 92.9%; in the assay with HCC-2998 colon it was 94.6%; in the assay with KM12 colon it was 102%.
